Sampled rows, rich in hits. Any-hit rate of the full collection: about 1.7%.
IL1B cytotox: HUVEC cytotoxicity counter-screen, IL-1B stimulated; HUVEC cell count loss, Hoechst imaging; cell count reduction, % at 2 µM; 94,000 compounds, 0.41% hits; AID 845;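 active means cell count reduction more than 3 SD above the screen-wide mean, cut at about 70% in these data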
E-sel TNF inh: blocks E-selectin expression induced by TNF alpha; inhibition, % at 2 µM; AID 1246; 120,000 compounds, 0.71% hits; HUVEC TNFa-induced E-selectin immunofluorescence, high content;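 active means inhibition above the batch mean plus 3 SD, and confirmed as a hit on visual image review, cut at about 43% in these data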
IL1B NFkB pot: enhances IL-1B driven NFkB nuclear translocation; HUVEC IL-1B NFkB p65 nuclear translocation imaging; activation, % at 2 µM; 94,000 compounds, 0.3% hits; AID 819;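 active means activation above 40%, about the mean plus 3 SD, also judged a hit on visual image review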;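 further: percent activation is computed from the nuclear over cytoplasmic p65 intensity ratio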
VCAM1 TNFa inh: reduces TNF alpha induced VCAM1 expression in HUVEC | HUVEC TNFa-induced VCAM-1 immunofluorescence, high-content imaging | inhibition, % at 2 µM | 95,000 compounds, 0.48% hits;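 active means inhibition above the batch mean plus 3 SD, with images confirmed as a hit by eye, cut at about 37% in these data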
TNFa cytotox: HUVEC cytotoxicity counter-screen, TNF alpha stimulated; HUVEC TNFalpha-stimulated, Hoechst cell count, imaging; cell count reduction, % at 2 µM; 93,000 compounds, 0.17% hits; AID 848;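 active means cell count reduction exceeding the screen mean by over 5 SD, scaled to untreated wells per plate, cut at about 78% in these data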;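 further: cells counted after 24 h of TNF alpha exposure following the 1 h pretreatment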
NFkB transloc inh: blocks IL-1B driven NFkB nuclear translocation in HUVEC cells; AID 796; 94,000 compounds, 0.43% hits; HUVEC IL-1B NFkB p65 nuclear translocation imaging; inhibition, % at 2 µM;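 active means inhibition above about 30% together with a positive call from visual inspection of the well image, limit read from the data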;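 further: nuclear over cytoplasmic p65 intensity ratio measured by imaging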
Hits are given with their value.

Results for Cc1ccccc1-n1ccnc1SCC(=O)O ?
IL1B cytotox: inactive; E-sel TNF inh: 65; IL1B NFkB pot: inactive; VCAM1 TNFa inh: inactive; TNFa cytotox: inactive; NFkB transloc inh: inactive

Results for Nc1ccccc1NC(=O)c1ccccc1N ?
IL1B cytotox: inactive; IL1B NFkB pot: inactive; VCAM1 TNFa inh: 80.6; TNFa cytotox: 92.6; NFkB transloc inh: inactive

How did COc1ccc(Nc2ccc(N3C(=O)CCCC3=O)cc2[N+](=O)[O-])c(OC)c1 do in these assays?
E-sel TNF inh: inactive

What do the screens show for `COc1ccc(Nc2nc(N)nc(COc3ccc(OC)cc3)n2)cc1`?
IL1B cytotox: inactive; E-sel TNF inh: inactive; IL1B NFkB pot: inactive; VCAM1 TNFa inh: inactive; TNFa cytotox: inactive; NFkB transloc inh: 33.0

How did COc1cc2cc(CN(Cc3cccs3)C(=S)Nc3ccccc3)c(=O)[nH]c2cc1OC do in these assays?
E-sel TNF inh: inactive

What do the screens show for `O=C(NCc1cccs1)c1nc2c(nnn2Cc2ccccc2Cl)c(=O)[nH]1`?
IL1B cytotox: inactive; IL1B NFkB pot: inactive; VCAM1 TNFa inh: 54.2; TNFa cytotox: inactive; NFkB transloc inh: inactive

Results for Cc1cccc(-n2ccnc2SCC(=O)O)c1C ?
E-sel TNF inh: inactive

Results for Cc1ccc(C2C(=O)N(C3CCC(C)CC3)CC(=O)N2C2CCCC2)cc1 (stereo not drawn) ?
E-sel TNF inh: inactive; VCAM1 TNFa inh: inactive; TNFa cytotox: inactive

How did O=C(Cn1c(NCCO)nc2ccccc21)c1ccc(Cl)cc1 do in these assays?
IL1B cytotox: inactive; IL1B NFkB pot: inactive; VCAM1 TNFa inh: inactive; TNFa cytotox: inactive; NFkB transloc inh: inactive

Results for O=C(O)CCN1C(=O)C2CCCCC2C1=O (stereo not drawn) ?
IL1B cytotox: inactive; E-sel TNF inh: inactive; IL1B NFkB pot: inactive; VCAM1 TNFa inh: inactive; TNFa cytotox: inactive; NFkB transloc inh: inactive

How did Cc1occc1-c1nnc(SCc2nnc(-c3ccc(Cl)cc3)o2)n1C do in these assays?
IL1B cytotox: inactive; E-sel TNF inh: inactive; IL1B NFkB pot: inactive; NFkB transloc inh: inactive

What do the screens show for `CC(CCc1ccccc1)NC(=O)N1CCOCC1` (stereo not drawn)?
E-sel TNF inh: inactive

What do the screens show for `CCOC(=O)/C=C/S(=O)(=O)c1ccc(NC(C)=O)cc1`?
IL1B cytotox: inactive; E-sel TNF inh: 76; IL1B NFkB pot: inactive; VCAM1 TNFa inh: inactive; TNFa cytotox: inactive; NFkB transloc inh: 33

Results for Cc1c(NC(=O)c2ccccc2N)cccc1C(=O)O ?
IL1B cytotox: inactive; E-sel TNF inh: inactive; IL1B NFkB pot: inactive; VCAM1 TNFa inh: inactive; TNFa cytotox: inactive; NFkB transloc inh: inactive

What do the screens show for `Cc1ccccc1NC(=O)C1CCCN1/C=C/C(=O)C(F)(F)F` (stereo not drawn)?
E-sel TNF inh: inactive

How did NC(=O)C1CCN(C(=O)/C=C/c2ccco2)CC1 do in these assays?
E-sel TNF inh: inactive

How did COc1cc(CNC2CCC(C)C2)cc(OC)c1 (stereo not drawn) do in these assays?
IL1B cytotox: 89; E-sel TNF inh: inactive; IL1B NFkB pot: inactive; VCAM1 TNFa inh: inactive; TNFa cytotox: inactive; NFkB transloc inh: inactive

How did Cc1nn(-c2ccccc2)c(=S)c2ccccc12 do in these assays?
E-sel TNF inh: inactive

Results for Cc1csc(NC(=O)CSc2ncnc3c2cnn3-c2ccccc2Cl)n1 ?
IL1B cytotox: inactive; E-sel TNF inh: inactive; IL1B NFkB pot: inactive; VCAM1 TNFa inh: inactive; TNFa cytotox: inactive; NFkB transloc inh: inactive

How did Cc1nc2cc(NC(=O)Nc3cccc4ccccc34)ccc2n1C do in these assays?
E-sel TNF inh: inactive

Results for Cc1cnc(NC(=O)c2ccco2)s1 ?
IL1B cytotox: inactive; IL1B NFkB pot: inactive; VCAM1 TNFa inh: inactive; TNFa cytotox: 89; NFkB transloc inh: inactive

What do the screens show for `O=S1(=O)C=C(Sc2nc3cc(Cl)ccc3o2)c2ccccc21`?
IL1B cytotox: inactive; E-sel TNF inh: inactive; IL1B NFkB pot: inactive; VCAM1 TNFa inh: inactive; TNFa cytotox: inactive; NFkB transloc inh: 56

How did c1nc(NCCN2CCOCC2)c2c3c(sc2n1)CCCCC3 do in these assays?
IL1B cytotox: inactive; IL1B NFkB pot: inactive; VCAM1 TNFa inh: inactive; TNFa cytotox: inactive; NFkB transloc inh: inactive

Results for CC(C)CC(c1nnnn1Cc1ccccc1)N1CCC(C(N)=O)CC1 (stereo not drawn) ?
IL1B cytotox: inactive; E-sel TNF inh: inactive; IL1B NFkB pot: 58.0; VCAM1 TNFa inh: inactive; TNFa cytotox: inactive; NFkB transloc inh: inactive

Results for Cc1ccc2c(c1)C(c1ccc(F)cc1)N(C(=O)c1cc3ccccc3oc1=O)CC(=O)N2 (stereo not drawn) ?
E-sel TNF inh: 95

What do the screens show for `CSc1nc(=O)n2cc(C)ccc2n1`?
E-sel TNF inh: 64.3

Results for C=CCc1cccc2cc(C(=O)O)c(=O)oc12 ?
E-sel TNF inh: inactive; VCAM1 TNFa inh: inactive; TNFa cytotox: inactive

Results for COCCCNC(=S)N(Cc1cccnc1)Cc1ccc(OC)c(OC)c1 ?
E-sel TNF inh: inactive

Results for Cc1c(NC(=O)CSc2ncnc3ccccc23)c(=O)n(-c2ccccc2)n1C ?
E-sel TNF inh: inactive

How did O=C(NN=C1CCN(Cc2ccccc2)CC1)c1ccccc1 do in these assays?
E-sel TNF inh: 68

How did COc1ccc2nc(SCc3nc(N)nc(Nc4ccccc4)n3)[nH]c2c1 do in these assays?
IL1B cytotox: inactive; E-sel TNF inh: 94.9; IL1B NFkB pot: inactive; VCAM1 TNFa inh: inactive; TNFa cytotox: inactive; NFkB transloc inh: inactive

How did CC1=C(C#N)C(c2ccccc2O)C(C#N)=C(C)N1 do in these assays?
E-sel TNF inh: inactive

What do the screens show for `COc1ccc2cc3cc(C(=O)NCCN4CCN(c5ccccc5F)CC4)oc3nc2c1`?
IL1B cytotox: inactive; E-sel TNF inh: inactive; IL1B NFkB pot: 44.9; VCAM1 TNFa inh: inactive; TNFa cytotox: inactive; NFkB transloc inh: inactive

Results for CCn1c(SCC(=O)Nc2cc3oc4ccccc4c3cc2OC)nnc1-c1cccs1 ?
IL1B cytotox: inactive; E-sel TNF inh: inactive; IL1B NFkB pot: 41; VCAM1 TNFa inh: inactive; TNFa cytotox: inactive; NFkB transloc inh: inactive
